Where “and” joins values, the source holds several entries; their conditions need not be identical. Equal entries are not always repeated. In all, about 5,500 compounds went through this assay and about 2,000 (36%) were called active. Another 18% or so got no clear call; they are omitted. Cut-off read from the data, not from the text of the source: active = normalized growth mostly below about 0.91 (no sharp cut-off); inconclusive = no clear call, values can overlap the other calls; inactive = mostly above about 0.92. The list shows a part of the results.
Assay: chemical genetic growth profiling, strain panel (AID 1159580);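 note: tested at 20 µM; growth read once vehicle control cultures reached saturation at 30 °C; 1 = growth at the plate median or of vehicle wells; lower values mean less growth of the strain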
Settings: S. cerevisiae deletion strains, growth OD

Measured: normalized growth

N=c1ccn2c(n1)O[C@@H]1C2O[C@H](CO)[C@H]1O (stereo not given in full)
inactive: locus YAL021C, strain ccr4, hits give low values 1.02 | locus YAL026C, strain drs2, hits give low values 0.981 | locus YAL030W, strain snc1, hits give low values 0.987 | locus YBL061C, strain skt5, hits give low values 0.985 | locus YBR009C, strain hhf1, hits give low values 0.965 | locus YBR021W, strain FUR4, hits give low values 1.01 | locus YBR023C, strain chs3, hits give low values 0.99 | locus YBR171W, strain sec66, hits give low values 0.988 | locus YBR229C, strain ROT2, hits give low values 1 | locus YBR231C, strain swc5, hits give low values 0.98 | locus YBR279W, strain paf1, hits give low values 0.992 | locus YCL011C, strain gbp2, hits give low values 0.984 | locus YCL016C, strain dcc1, hits give low values 0.983 | locus YCL029C, strain bik1, hits give low values 1.01 | locus YCL061C, strain MRC1, hits give low values 0.988 | locus YCL069W, strain vba3, hits give low values 0.991 | locus YCR088W, strain abp1, hits give low values 0.993 | locus YDL005C, strain med2, hits give low values 0.992 | locus YDL035C, strain GPR1, hits give low values 1.01 | locus YDL040C, strain nat1, hits give low values 0.979 | locus YDL074C, strain BRE1, hits give low values 1.02 | locus YDL101C, strain DUN1, hits give low values 1.01 | locus YDL185W, strain tfp1, hits give low values 1.01 | locus YDL192W, strain arf1, hits give low values 1.01 | locus YDR001C, strain nth1, hits give low values 0.982 | locus YDR069C, strain doa4, hits give low values 0.962 | locus YDR101C, strain arx1, hits give low values 0.987 | locus YDR137W, strain rgp1, hits give low values 0.982 | locus YDR159W, strain sac3, hits give low values 0.939 | locus YDR162C, strain NBP2, hits give low values 1.01 | locus YDR195W, strain ref2 0.91 | locus YDR297W, strain sur2, hits give low values 0.996 | locus YDR318W, strain mcm21, hits give low values 1 | locus YDR334W, strain swr1, hits give low values 0.985 | locus YDR335W, strain msn5, hits give low values 0.979 | locus YDR388W, hits give low values 1.01 | locus YDR392W, strain spt3, hits give low values 0.83 | locus YDR502C, strain sam2, hits give low values 1.03 | locus YEL003W, strain gim4, hits give low values 0.984 | locus YEL037C, strain rad23, hits give low values 0.991 | locus YEL061C, strain CIN8 (second series), hits give low values 0.984 | locus YEL061C, strain CIN8, hits give low values 1.01 | locus YER015W, strain faa2, hits give low values 0.985 | locus YER016W, strain bim1, hits give low values 0.982 | locus YER110C, hits give low values 1.01 | locus YER111C, strain swi4, hits give low values 0.974 | locus YER155C, strain BEM2 (second series), hits give low values 0.949 | locus YER155C, strain BEM2, hits give low values 1 | locus YER167W, strain BCK2, hits give low values 1.01 | locus YFR010W, strain ubp6, hits give low values 0.975 | locus YGL078C, strain dbp3, hits give low values 1.01 | locus YGL086W, strain mad1, hits give low values 1.01 | locus YGL167C, strain pmr1, hits give low values 0.984 | locus YGL173C, strain kem1, hits give low values 0.981 | locus YGL227W, strain vid30, hits give low values 0.984 | locus YGL240W, strain doc1, hits give low values 0.959 | locus YGL248W, strain PDE1, hits give low values 1.01 | locus YGL253W, strain hxk2, hits give low values 0.981 | locus YGR078C, strain PAC10, hits give low values 1.01 | locus YGR135W, strain pre9, hits give low values 1.03 | locus YGR252W, strain gcn5, hits give low values 0.988 | locus YHR013C, strain ard1, hits give low values 0.939 | locus YHR027C, strain rpn1, hits give low values 0.989 | locus YHR030C, strain SLT2, hits give low values 1.01 and 0.988 | locus YHR079C, strain IRE1 (second series), hits give low values 1 | locus YHR079C, strain IRE1, hits give low values 0.985 | locus YHR094C, strain hxt1, hits give low values 1.01 | locus YHR129C, strain ARP1, hits give low values 0.997 | locus YHR142W, strain chs7, hits give low values 1.04 | locus YHR200W, strain rpn10, hits give low values 1.01 | locus YIL066C, strain RNR3, hits give low values 1.01 | locus YIL073C, strain SPO22, hits give low values 1.04 | locus YIL125W, strain kgd1, hits give low values 1 | locus YIR030C, strain dcg1, hits give low values 1.02 | locus YJL092W, strain hpr5, hits give low values 0.982 | locus YJL095W, strain BCK1 (second series), hits give low values 0.99 | locus YJL095W, strain BCK1, hits give low values 1.04 and 0.994 | locus YJL115W, strain asf1, hits give low values 1 | locus YJL129C, strain trk1, hits give low values 0.999 | locus YJL134W, strain LCB3, hits give low values 1.01 | locus YJL154C, strain vps35, hits give low values 0.988 | locus YJL164C, strain tpk1, hits give low values 1.01 | locus YJL166W, strain qcr8, hits give low values 0.99 | locus YJL168C, strain set2, hits give low values 1.01 | locus YJL187C, strain SWE1 (second series), hits give low values 1.02 | locus YJL187C, strain SWE1, hits give low values 0.984 | locus YJR043C, strain POL32, hits give low values 1.01 | locus YJR066W, strain TOR1, hits give low values 0.908 | locus YKL009W, strain mrt4, hits give low values 1.02 | locus YKL068W, hits give low values 1.01 | locus YKL085W, strain MDH1 (second series), hits give low values 1.02 | locus YKL085W, strain MDH1, hits give low values 1.02 | locus YKL160W, strain elf1, hits give low values 1.02 | locus YKL190W, strain CNB1, hits give low values 1.01 | locus YKR001C, strain vps1, hits give low values 1 | locus YKR026C, strain gcn3, hits give low values 0.989 | locus YKR091W, strain srl3, hits give low values 0.99 | locus YLL001W, strain dnm1, hits give low values 0.982 | locus YLL026W, hits give low values 0.987 | locus YLL041C, strain sdh2, hits give low values 0.992 | locus YLR027C, strain aat2, hits give low values 0.985 | locus YLR039C, strain RIC1, hits give low values 1 | locus YLR058C, strain SHM2, hits give low values 1.01 | locus YLR102C, strain apc9, hits give low values 1.01 | locus YLR113W, strain HOG1, hits give low values 0.989 | locus YLR221C, strain rsa3, hits give low values 1.01 | locus YLR258W, strain gsy2, hits give low values 0.984 | locus YLR262C, strain YPT6 (second series), hits give low values 1.01 | locus YLR262C, strain YPT6, hits give low values 1.02 | locus YLR268W, strain sec22, hits give low values 1 | locus YLR320W, strain mms22, hits give low values 0.971 | locus YLR330W, strain CHS5, hits give low values 1 | locus YLR342W, strain FKS1 (second series), hits give low values 1.01 | locus YLR342W, strain FKS1, hits give low values 0.985 | locus YLR357W, strain rsc2, hits give low values 0.95 | locus YLR370C, strain arc18, hits give low values 0.991 | locus YLR371W, strain rom2, hits give low values 1.01 | locus YLR384C, strain iki3, hits give low values 0.997 | locus YLR418C, strain cdc73, hits give low values 1.01 | locus YML016C, strain PPZ1, hits give low values 1.01 | locus YML032C, strain rad52, hits give low values 1 | locus YML120C, strain ndi1, hits give low values 1.01 | locus YML124C, strain tub3, hits give low values 1.01 | locus YMR058W, strain fet3, hits give low values 0.992 | locus YMR078C, strain ctf18, hits give low values 1.01 | locus YMR125W, strain sto1, hits give low values 0.951 | locus YMR129W, hits give low values 0.997 | locus YMR205C, strain PFK2, hits give low values 0.957 | locus YMR223W, strain ubp8, hits give low values 1.02 | locus YMR231W, strain pep5, hits give low values 0.991 | locus YMR307W, strain GAS1, hits give low values 1.02 | locus YNL067W, strain RPL9B, hits give low values 1.03 | locus YNL071W, strain lat1, hits give low values 0.994 | locus YNL153C, strain GIM3, hits give low values 1.02 | locus YNL183C, strain NPR1, hits give low values 0.941 | locus YNL209W, strain ssb2, hits give low values 1 | locus YNL233W, strain BNI4, hits give low values 1.01 | locus YNL248C, strain rpa49, hits give low values 1.01 | locus YNL250W, strain rad50, hits give low values 1 | locus YNL271C, strain bni1, hits give low values 1.02 | locus YNL298W, strain CLA4, hits give low values 1.01 | locus YNL307C, strain MCK1, hits give low values 1.01 | locus YNL322C, strain KRE1 (second series), hits give low values 1 | locus YNR049C, strain mso1, hits give low values 0.986 | locus YNR052C, strain pop2, hits give low values 1.02 | locus YOL006C, strain TOP1, hits give low values 1.09 | locus YOL012C, strain htz1 1.21 | locus YOL147C, strain pex11, hits give low values 1.01 | locus YOR001W, strain rrp6, hits give low values 1.01 | locus YOR061W, strain CKA2, hits give low values 1.01 | locus YOR069W, strain VPS5, hits give low values 1.01 | locus YOR070C, strain gyp1, hits give low values 0.995 | locus YOR080W, strain dia2, hits give low values 0.965 | locus YOR083W, strain WHI5, hits give low values 1.03 | locus YOR106W, strain vam3, hits give low values 1.02 | locus YOR136W, strain idh2, hits give low values 1.01 | locus YOR144C, strain elg1, hits give low values 1 | locus YOR184W, strain ser1, hits give low values 1.01 | locus YOR231W, strain MKK1, hits give low values 0.999 | locus YOR265W, strain rbl2, hits give low values 0.99 | locus YOR270C, strain vph1, hits give low values 0.983 | locus YOR290C, strain snf2, hits give low values 0.974 | locus YOR316C, strain cot1, hits give low values 1.02 | locus YPL051W, strain arl3, hits give low values 1 | locus YPL055C, strain LGE1, hits give low values 1.02 | locus YPL078C, strain atp4, hits give low values 1.01 | locus YPL106C, strain sse1, hits give low values 0.979 | locus YPL240C, strain hsp82, hits give low values 0.993 | locus YPL241C, strain CIN2, hits give low values 1.02 | locus YPL256C, strain CLN2, hits give low values 1.04 | locus YPR119W, strain clb2, hits give low values 1 | locus YPR141C, strain kar3, hits give low values 1.01 | locus YPR163C, strain tif3, hits give low values 1.01 | locus YPR167C, strain met16, hits give low values 1 | strain wtn01, hits give low values 1

Reference: PubChem BioAssay AID1159580 (chemical genetic matrix, 2015)
